# Measurements reported in article PMC7862700, “An all-to-all approach to the identification of sequence-specific readers for epigenetic DNA modifications on cytosine”.
# Assays:
# Test in all cases: DAPPL (digital affinity profiling via proximity ligation, sequencing); 10 mM Tris-HCl pH 7.5, 50 mM NaCl, 1 mM DTT, 4% glycerol, room temperature, 30 min; GST-TFs on glutathione beads, 16-mer random dsDNA library, 0.1% formaldehyde crosslink after washing; high values mean tight binding
# Conditions in all cases: protein: recombinant; tags: N-terminal GST; dsDNA, one strand shown
# FLI1 = molecular target: T1, FLI1 (Homo sapiens, UniProt Q01543 1-452)
# T1 sequence: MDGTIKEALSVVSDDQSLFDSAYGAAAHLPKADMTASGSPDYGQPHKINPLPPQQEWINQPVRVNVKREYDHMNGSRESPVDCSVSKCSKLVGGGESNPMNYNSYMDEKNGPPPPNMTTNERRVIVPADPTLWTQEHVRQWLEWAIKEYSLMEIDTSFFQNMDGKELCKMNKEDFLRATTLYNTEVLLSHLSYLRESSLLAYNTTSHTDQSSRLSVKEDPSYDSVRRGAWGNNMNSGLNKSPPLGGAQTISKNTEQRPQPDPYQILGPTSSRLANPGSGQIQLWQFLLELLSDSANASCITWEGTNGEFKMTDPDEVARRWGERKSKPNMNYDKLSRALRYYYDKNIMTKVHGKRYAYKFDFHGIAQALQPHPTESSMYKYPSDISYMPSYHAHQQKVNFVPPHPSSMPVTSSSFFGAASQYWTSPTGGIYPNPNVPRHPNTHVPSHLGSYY
# In short: (§1)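 The binding signal reported is, for every hexamer, its read frequency for a factor over its read frequency for the tag-only sample. Reads came from pools of yeast-expressed, GST-fused human transcription factors on glutathione beads, barcoded with DNA and mixed with that sample, which were incubated with 200 nmole of a random double-stranded 16-mer DNA library in Tris/NaCl/DTT/glycerol buffer at room temperature for 30 min. After washing, the pools were crosslinked with 0.1% formaldehyde, proximity-ligated with BsaI/T4 ligase for 1 h at 37 °C, PCR-amplified and sequenced on an Illumina NextSeq500.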
# ELK1 = molecular target: T2, ELK1 (Homo sapiens, UniProt P19419 1-428)
# T2 sequence: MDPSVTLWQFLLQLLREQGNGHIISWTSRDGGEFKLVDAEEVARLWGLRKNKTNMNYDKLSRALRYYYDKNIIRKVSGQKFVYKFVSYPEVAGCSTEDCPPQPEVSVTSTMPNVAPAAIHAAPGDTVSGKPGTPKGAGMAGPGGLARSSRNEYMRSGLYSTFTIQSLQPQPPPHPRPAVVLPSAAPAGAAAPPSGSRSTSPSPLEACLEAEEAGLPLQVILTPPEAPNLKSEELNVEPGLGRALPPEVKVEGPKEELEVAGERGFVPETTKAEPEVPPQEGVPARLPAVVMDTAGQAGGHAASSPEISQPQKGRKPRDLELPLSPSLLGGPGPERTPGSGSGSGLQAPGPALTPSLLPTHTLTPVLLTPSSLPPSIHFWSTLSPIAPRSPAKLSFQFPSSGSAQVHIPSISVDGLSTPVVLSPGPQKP
# In short: as §1
# GABPA = molecular target: T3, GABPA (Homo sapiens, UniProt Q06546 1-454)
# T3 sequence: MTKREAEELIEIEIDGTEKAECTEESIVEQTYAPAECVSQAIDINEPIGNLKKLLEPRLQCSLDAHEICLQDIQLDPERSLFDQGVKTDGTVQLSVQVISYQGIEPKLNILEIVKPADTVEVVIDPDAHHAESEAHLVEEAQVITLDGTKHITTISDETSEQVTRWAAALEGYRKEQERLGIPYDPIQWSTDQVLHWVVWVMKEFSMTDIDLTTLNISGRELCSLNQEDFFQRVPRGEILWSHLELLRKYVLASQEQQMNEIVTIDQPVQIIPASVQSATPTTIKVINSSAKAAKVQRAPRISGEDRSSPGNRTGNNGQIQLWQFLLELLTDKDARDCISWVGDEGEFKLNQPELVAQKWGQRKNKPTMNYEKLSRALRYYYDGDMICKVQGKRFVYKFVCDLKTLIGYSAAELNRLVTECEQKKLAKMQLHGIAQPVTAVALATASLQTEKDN
# In short: as §1
# ERG = molecular target: T4, ERG (Homo sapiens, UniProt P11308 1-479)
# T4 sequence: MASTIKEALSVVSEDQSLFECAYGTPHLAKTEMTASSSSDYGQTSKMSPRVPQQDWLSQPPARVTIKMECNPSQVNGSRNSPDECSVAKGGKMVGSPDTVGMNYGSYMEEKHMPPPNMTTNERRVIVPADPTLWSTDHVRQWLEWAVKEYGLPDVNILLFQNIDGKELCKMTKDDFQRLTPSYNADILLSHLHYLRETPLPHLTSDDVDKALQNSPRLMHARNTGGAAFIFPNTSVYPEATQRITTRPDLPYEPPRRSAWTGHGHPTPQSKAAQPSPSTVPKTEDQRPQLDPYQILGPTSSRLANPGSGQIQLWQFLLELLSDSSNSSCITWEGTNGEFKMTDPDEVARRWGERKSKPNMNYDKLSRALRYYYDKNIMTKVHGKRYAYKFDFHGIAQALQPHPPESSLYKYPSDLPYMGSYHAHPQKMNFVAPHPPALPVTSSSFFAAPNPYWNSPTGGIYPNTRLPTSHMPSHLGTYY
# In short: as §1
# ELF1 = ELF1 (Homo sapiens, UniProt P32519 1-619)
# In short: as §1
# EHF = molecular target: T5, EHF (Homo sapiens, UniProt Q9NZC4 1-300)
# T5 sequence: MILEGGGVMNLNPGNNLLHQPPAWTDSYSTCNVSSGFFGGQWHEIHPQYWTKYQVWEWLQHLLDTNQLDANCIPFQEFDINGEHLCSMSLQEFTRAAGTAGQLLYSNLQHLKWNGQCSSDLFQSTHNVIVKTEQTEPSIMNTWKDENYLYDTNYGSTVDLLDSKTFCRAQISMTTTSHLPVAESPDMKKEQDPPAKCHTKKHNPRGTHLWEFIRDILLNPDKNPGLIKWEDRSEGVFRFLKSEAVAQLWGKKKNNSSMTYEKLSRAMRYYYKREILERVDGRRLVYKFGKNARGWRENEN
# In short: as §1
# SPI1 = SPI1 (Homo sapiens, UniProt P17947 1-270)
# In short: as §1
# SPIB = SPIB (Homo sapiens, UniProt Q01892 1-262)
# In short: as §1
# FEV = molecular target: T6, FEV (Homo sapiens, UniProt Q99581 1-238)
# T6 sequence: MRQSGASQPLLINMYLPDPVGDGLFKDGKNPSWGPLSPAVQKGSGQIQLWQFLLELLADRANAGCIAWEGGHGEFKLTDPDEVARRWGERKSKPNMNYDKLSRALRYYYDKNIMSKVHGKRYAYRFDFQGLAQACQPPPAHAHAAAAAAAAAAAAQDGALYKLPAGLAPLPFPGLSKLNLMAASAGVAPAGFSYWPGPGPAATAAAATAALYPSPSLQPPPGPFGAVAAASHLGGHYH
# In short: as §1
# ETV5 = ETV5 (Homo sapiens, UniProt P41161 1-510)
# In short: as §1
# SPIC = molecular target: T7, SPIC (Homo sapiens, UniProt Q8N5J4 1-248)
# T7 sequence: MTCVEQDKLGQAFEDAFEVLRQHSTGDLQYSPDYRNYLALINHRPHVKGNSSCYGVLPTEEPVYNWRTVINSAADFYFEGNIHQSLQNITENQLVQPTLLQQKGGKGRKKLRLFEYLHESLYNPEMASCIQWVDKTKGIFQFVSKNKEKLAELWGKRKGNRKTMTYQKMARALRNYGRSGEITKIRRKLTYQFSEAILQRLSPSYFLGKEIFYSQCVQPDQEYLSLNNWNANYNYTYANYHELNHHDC
# In short: as §1
# ELF4 = ELF4 (Homo sapiens, UniProt Q99607 1-663)
# In short: as §1
# ETV1 = ETV1 (Homo sapiens, UniProt P50549 1-477)
# In short: as §1
# ERF = molecular target: T8, ERF (Homo sapiens, UniProt P50548 1-548)
# T8 sequence: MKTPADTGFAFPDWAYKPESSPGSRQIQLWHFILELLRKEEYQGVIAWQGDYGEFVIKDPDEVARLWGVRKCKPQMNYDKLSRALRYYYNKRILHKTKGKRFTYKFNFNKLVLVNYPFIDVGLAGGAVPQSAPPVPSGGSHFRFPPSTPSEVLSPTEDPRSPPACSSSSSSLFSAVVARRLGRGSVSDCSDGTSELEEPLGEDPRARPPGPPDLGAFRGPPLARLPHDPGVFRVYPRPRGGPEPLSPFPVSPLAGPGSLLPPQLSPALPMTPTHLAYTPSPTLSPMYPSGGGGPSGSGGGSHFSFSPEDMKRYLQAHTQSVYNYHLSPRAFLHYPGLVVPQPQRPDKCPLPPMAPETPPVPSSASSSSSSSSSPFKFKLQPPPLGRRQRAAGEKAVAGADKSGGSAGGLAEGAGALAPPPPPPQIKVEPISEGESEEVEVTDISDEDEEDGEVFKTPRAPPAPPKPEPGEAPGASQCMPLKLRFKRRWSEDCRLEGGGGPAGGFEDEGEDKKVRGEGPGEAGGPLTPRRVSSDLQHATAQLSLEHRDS
# In short: as §1
# ETV3L = molecular target: T9, ETV3L (Homo sapiens, UniProt Q6ZN32 1-361)
# T9 sequence: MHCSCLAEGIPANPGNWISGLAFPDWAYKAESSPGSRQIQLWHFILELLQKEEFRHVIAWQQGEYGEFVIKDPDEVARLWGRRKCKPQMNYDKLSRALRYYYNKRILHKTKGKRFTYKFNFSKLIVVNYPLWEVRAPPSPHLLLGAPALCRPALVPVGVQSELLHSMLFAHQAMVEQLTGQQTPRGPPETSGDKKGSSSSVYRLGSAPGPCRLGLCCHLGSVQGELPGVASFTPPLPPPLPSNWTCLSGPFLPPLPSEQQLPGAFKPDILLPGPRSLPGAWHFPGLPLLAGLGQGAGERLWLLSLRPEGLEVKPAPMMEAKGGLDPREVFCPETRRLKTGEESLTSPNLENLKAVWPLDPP
# In short: as §1
# ETS2 = molecular target: T10, ETS2 (Homo sapiens, UniProt P15036 1-469)
# T10 sequence: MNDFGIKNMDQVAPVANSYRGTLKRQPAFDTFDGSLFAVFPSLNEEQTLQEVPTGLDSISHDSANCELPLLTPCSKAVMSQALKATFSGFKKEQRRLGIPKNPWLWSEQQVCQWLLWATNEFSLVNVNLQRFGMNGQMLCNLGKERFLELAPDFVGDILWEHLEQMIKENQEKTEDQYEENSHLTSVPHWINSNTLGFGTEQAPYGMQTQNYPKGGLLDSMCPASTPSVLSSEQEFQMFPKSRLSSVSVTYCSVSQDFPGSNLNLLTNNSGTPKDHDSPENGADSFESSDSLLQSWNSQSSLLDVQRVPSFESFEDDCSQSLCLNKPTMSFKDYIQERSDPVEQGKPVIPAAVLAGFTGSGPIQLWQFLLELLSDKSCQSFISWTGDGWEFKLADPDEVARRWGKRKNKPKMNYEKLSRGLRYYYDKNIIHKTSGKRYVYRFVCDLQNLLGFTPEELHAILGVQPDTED
# In short: as §1
# SPDEF = molecular target: T11, SPDEF (Homo sapiens, UniProt O95238 1-335)
# T11 sequence: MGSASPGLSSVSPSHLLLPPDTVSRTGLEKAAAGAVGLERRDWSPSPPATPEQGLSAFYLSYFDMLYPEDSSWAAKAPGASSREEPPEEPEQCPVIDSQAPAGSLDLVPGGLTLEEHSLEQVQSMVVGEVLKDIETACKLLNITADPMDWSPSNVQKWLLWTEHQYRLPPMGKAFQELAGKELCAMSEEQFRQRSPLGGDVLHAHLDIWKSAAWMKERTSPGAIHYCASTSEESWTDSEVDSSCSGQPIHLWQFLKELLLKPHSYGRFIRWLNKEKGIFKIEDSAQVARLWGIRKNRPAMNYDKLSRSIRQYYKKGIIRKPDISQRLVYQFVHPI
# In short: as §1
# ETV3 = molecular target: T12, ETV3 (Homo sapiens, UniProt P41162-2 1-143)
# T12 sequence: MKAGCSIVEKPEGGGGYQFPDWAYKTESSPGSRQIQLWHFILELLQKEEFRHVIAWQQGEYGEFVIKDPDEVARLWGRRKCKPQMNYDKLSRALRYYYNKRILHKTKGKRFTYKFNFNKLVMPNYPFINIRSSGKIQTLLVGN
# In short: as §1
# ETV6 = ETV6 (Homo sapiens, UniProt P41212 1-452)
# In short: as §1
# Chain of ETV5 (P41161 whole entry): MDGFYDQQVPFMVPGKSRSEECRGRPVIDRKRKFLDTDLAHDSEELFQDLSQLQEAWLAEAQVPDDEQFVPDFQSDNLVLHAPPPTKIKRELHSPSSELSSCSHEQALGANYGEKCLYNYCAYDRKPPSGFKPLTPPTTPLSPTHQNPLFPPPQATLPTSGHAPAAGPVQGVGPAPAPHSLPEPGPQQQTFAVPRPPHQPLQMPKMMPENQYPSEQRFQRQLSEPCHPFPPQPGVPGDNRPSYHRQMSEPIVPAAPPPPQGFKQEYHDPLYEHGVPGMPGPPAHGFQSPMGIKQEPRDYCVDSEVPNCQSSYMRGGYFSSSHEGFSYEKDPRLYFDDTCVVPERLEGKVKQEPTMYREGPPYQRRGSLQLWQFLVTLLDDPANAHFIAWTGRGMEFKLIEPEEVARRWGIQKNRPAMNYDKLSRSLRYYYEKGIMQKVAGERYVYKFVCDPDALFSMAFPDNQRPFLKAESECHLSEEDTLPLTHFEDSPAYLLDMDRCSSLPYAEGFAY
# Chain of ETV6 (P41212 whole entry): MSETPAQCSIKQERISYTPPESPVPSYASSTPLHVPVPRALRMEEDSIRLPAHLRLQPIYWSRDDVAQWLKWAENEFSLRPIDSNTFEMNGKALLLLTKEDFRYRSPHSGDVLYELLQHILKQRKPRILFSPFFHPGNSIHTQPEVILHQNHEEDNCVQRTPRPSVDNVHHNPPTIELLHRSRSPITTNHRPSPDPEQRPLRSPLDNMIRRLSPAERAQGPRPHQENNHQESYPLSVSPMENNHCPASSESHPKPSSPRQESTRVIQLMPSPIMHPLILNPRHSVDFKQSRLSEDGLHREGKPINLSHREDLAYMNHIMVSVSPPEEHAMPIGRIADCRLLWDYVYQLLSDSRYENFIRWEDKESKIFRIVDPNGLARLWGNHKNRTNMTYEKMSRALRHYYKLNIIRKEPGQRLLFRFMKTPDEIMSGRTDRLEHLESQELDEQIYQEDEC
# Chain of ETV1 (P50549 whole entry): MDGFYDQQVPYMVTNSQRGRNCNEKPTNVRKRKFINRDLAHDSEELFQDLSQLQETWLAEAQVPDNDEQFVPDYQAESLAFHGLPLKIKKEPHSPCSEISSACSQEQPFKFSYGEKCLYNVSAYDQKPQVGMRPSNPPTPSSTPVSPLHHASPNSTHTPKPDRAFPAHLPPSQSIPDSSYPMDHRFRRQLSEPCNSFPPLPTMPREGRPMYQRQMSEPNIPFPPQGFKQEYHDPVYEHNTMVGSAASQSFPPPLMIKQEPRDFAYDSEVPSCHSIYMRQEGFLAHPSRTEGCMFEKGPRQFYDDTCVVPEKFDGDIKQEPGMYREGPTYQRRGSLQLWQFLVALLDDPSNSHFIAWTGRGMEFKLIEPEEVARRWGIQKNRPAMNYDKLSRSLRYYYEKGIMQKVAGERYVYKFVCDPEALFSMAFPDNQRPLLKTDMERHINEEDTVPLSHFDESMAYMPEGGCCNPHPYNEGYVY
# Chain of ELF4 (Q99607 whole entry): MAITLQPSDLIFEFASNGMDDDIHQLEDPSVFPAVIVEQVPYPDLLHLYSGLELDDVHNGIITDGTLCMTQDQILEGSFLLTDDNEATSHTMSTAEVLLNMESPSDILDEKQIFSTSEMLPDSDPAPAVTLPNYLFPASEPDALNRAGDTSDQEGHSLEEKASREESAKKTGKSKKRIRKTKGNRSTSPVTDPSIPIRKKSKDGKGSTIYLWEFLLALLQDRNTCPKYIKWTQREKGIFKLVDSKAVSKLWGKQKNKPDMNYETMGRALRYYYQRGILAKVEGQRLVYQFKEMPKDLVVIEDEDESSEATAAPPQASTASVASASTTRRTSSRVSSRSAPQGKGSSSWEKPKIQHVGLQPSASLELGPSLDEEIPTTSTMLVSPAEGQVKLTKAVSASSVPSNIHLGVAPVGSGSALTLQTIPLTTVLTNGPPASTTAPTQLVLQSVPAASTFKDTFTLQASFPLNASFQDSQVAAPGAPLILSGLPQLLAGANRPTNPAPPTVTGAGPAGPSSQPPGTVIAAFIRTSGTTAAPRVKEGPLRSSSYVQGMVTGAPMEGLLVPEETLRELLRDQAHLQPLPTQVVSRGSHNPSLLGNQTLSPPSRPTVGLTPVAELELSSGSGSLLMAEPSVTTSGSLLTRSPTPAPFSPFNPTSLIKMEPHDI
# Chain of ELF1 (P32519 whole entry): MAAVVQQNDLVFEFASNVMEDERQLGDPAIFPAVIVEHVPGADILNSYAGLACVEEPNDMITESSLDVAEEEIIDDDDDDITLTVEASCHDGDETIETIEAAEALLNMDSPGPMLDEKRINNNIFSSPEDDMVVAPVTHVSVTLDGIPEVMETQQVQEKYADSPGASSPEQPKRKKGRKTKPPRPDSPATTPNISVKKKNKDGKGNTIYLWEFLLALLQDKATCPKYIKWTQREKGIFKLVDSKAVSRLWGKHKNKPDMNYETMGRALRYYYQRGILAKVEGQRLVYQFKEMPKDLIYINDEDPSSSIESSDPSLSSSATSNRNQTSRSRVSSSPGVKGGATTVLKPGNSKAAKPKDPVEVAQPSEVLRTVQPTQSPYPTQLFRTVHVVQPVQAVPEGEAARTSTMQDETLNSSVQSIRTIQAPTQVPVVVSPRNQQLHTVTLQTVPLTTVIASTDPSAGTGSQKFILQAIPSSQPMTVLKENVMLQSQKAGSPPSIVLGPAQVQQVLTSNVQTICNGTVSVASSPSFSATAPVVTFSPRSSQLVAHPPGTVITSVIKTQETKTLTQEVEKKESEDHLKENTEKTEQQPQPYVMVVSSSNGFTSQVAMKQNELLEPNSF
# Chain of SPIB (Q01892 whole entry): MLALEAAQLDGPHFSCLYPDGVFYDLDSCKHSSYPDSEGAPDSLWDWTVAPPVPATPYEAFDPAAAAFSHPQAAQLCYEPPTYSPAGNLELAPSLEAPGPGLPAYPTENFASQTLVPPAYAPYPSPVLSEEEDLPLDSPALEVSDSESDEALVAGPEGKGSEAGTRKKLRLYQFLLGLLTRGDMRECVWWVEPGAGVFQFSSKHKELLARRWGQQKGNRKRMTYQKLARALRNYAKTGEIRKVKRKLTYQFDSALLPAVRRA
sequence,measurement,setting,value
TGGACC,binding signal,FLI1,"1.11 fold enrichment (6-mer frequency, TF over GST control)"
same,binding signal,ELK1,"1.03 fold enrichment (6-mer frequency, TF over GST control)"
same,binding signal,GABPA,"1.09 fold enrichment (6-mer frequency, TF over GST control)"
same,binding signal,ERG,"1.04 fold enrichment (6-mer frequency, TF over GST control)"
same,binding signal,ELF1,"1.06 fold enrichment (6-mer frequency, TF over GST control)"
same,binding signal,EHF,"1.1 fold enrichment (6-mer frequency, TF over GST control)"
same,binding signal,SPI1,"1.1 fold enrichment (6-mer frequency, TF over GST control)"
same,binding signal,SPIB,"1.02 fold enrichment (6-mer frequency, TF over GST control)"
same,binding signal,FEV,"1.17 fold enrichment (6-mer frequency, TF over GST control)"
same,binding signal,ETV5,"1.05 fold enrichment (6-mer frequency, TF over GST control)"
same,binding signal,SPIC,"1.16 fold enrichment (6-mer frequency, TF over GST control)"
same,binding signal,ELF4,"1.06 fold enrichment (6-mer frequency, TF over GST control)"
same,binding signal,ETV1,"1.08 fold enrichment (6-mer frequency, TF over GST control)"
same,binding signal,ERF,"1.11 fold enrichment (6-mer frequency, TF over GST control)"
same,binding signal,ETV3L,"1.13 fold enrichment (6-mer frequency, TF over GST control)"
same,binding signal,ETS2,"1.04 fold enrichment (6-mer frequency, TF over GST control)"
same,binding signal,SPDEF,"1.05 fold enrichment (6-mer frequency, TF over GST control)"
same,binding signal,ETV3,"1.04 fold enrichment (6-mer frequency, TF over GST control)"
same,binding signal,ETV6,"1.08 fold enrichment (6-mer frequency, TF over GST control)"
